Only some compounds are listed: those with a hit (about 3.3% of all), similar ones and a draw of the others.
Giardia FBPA inh: blocks Giardia fructose-bisphosphate aldolase activity; 290,000 compounds, 0.71% hits; A8B2U2; purified Giardia FBPA; Potency, µM (top dose mostly 59.6 µM), without a hit: at the highest dose activity, negative = inhibition, actives largely listed as inhibitors; further: nearly all actives have a fitted effect of over 55% in size
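Giardia FBPA (40 nM reagent) was preincubated 10 min at RT with compound (up to 57.5 uM final), then substrate plus GAPDH/TPI/NAD/arsenate coupling system with diaphorase/resazurin was added; resorufin fluorescence (525/598 nm) was read after 20 min.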
Sm TGR block: inhibitors of Schistosoma mansoni thioredoxin glutathione reductase; Q962Y6; purified TGR, DTNB reduction, TNB absorbance 405 nm; Potency, µM (series often up to 114 µM), for the others: top-dose activity change, negative = inhibition, hits mostly inhibitors; 360,000 compounds, 3% hits; AID 485364; further: nearly all actives have a fitted effect of over 60% in size
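Kinetic colorimetric format: TGR-catalysed, NADPH-driven DTNB reduction monitored via TNB absorbance. Enzyme dispensed at 20 nM; compound exposure 15 min at room temperature before reaction start.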
RE007 growth inh: less growth of the S. pombe RE007 Vpr strain. S. pombe RE007 Vpr strain, BacTiter-Glo ATP luminescence, 24 h. 360,000 compounds, 0.21% hits. AID 651644. Potency, µM (top dose mostly 92.2 µM), for inactives: at the highest dose activity change, negative = less growth, hits mostly inhibitors; active means well fitted falling curve with a large enough effect; inconclusive means small, poorly fitted or top-dose-only effect; inactive means no such curve, though single readings can be large or run the other way; further: nearly all actives have a fitted effect of over 50% in size
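Fission yeast strain RE007, carrying one chromosomally integrated HIV-1 vpr copy, was seeded at OD 0.01 in PMG+AL medium with 23 nL pinned compound. After 24 h at 30 °C and 99% humidity, viability was read by BacTiter-Glo luminescence.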
LmPK inhibitor: LmPK (Leishmania mexicana) enzyme inhibition; Q27686; purified LmPK, Kinase-Glo ATP luminescence, 1 h; Potency, µM (series often up to 57.5 µM), for the others: at the highest dose activity change, negative = inhibition, actives largely listed as inhibitors; 290,000 compounds, 0.37% hits
Target sequence (Q27686 whole entry, looked up): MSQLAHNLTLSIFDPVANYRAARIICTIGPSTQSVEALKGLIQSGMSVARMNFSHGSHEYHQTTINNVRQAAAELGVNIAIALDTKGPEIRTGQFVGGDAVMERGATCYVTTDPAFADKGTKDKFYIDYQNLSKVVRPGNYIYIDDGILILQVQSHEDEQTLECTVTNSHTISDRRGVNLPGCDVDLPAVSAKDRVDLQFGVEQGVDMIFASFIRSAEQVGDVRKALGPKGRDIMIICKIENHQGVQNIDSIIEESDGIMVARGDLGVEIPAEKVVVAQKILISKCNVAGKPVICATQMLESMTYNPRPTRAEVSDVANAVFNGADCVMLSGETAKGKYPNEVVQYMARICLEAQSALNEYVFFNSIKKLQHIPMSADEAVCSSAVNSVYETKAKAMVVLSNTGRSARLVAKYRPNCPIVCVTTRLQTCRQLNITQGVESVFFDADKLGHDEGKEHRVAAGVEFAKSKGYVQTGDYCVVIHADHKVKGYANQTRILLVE
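0.1 nM LmPK, 0.5 mM PEP, 0.1 mM ADP; 50 mM imidazole pH 7.2, 7 mM MgCl2, 50 mM KCl; 1 h RT. Kinase-Glo luminescence readout, normalized to no-enzyme (full inhibition) and uninhibited wells.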
Tb PYK inh: blocks Trypanosoma brucei pyruvate kinase. 410,000 compounds, 0.12% hits. TbPYK enzyme, Kinase-Glo Plus ATP luminescence, 45 min. Potency, µM (titrated, usually from 76.8 µM), inactives show at the highest dose activity, negative = inhibition, actives largely listed as inhibitors. Q57TT1; further: nearly all actives have a fitted effect of over 50% in size
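Enzyme and substrate buffer are dispensed first and compound is pin-transferred. ADP at 130 uM final then starts the reaction, which runs 45 min at room temperature. Detection reagent is added for 10 min before luminescence is imaged.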
An asterisk follows results filed as active; u = inconclusive; x = no result given; [ ] = dose if it differs, or a comment. Unless noted, the call rests on the fitted dose curve; in most records, active means well fitted curve in the direction sought with a large enough effect; inconclusive means small, poorly fitted or top-dose-only effect, or another doubt; inactive means no such curve, though single readings can be large; an effect the other way counts as inactive or inconclusive. On the % scale 0 is the no-effect control and ±100 the full control effect; potency means the concentration at half of the fitted maximal effect.

SMILES	Giardia FBPA inh	Sm TGR block	RE007 growth inh	LmPK inhibitor	Tb PYK inh
COc1ccc(C2/C=C\CN(S(=O)(=O)c3ccc(C)cc3)C(Cc3ccccc3)C(=O)N2Cc2ccc(F)cc2)cc1 (configuration not stated)	-3%	x	x	x	x
CCn1c(SCC(=O)n2c(C)c(C)c3ccccc32)nnc1-c1ccco1	-14%	4%	18%	6%	-5%
CCCNC(=O)Nc1ccc(C)cc1C	1%	0%	x	-2%	-1%
Cn1c(SCC(=O)NCc2ccco2)nc2ccccc2c1=O	8%	0%	-4%	-2%	2%
CN(CCO)c1cc(Sc2nc3ccccc3s2)c2nonc2c1[N+](=O)[O-]	-19%	0.32µM*	-2%	1%	-11%
O=C1NC(=O)C(=Cc2ccc(SC3CCCCC3)o2)C(=O)N1	-11%	40µM*	-11%	-8%	u
Fc1cccc(/C=C2\CCCC3=C2NC(=S)NC3c2cccc(F)c2)c1 (configuration not stated)	-1%	20µM*	-14%	2%	u
c1ccc(-c2nnc(-c3ccccc3)nn2)cc1	0%	18%	0%	u	u
COc1ccc(C(C)=O)cc1COC(=O)c1ccc(N)c([N+](=O)[O-])c1	1%	8.9µM*	-18%	6%	-1%
CN(c1ccccc1)S(=O)(=O)c1cccc(C(=O)NCCc2ccc(O)c(O)c2)c1	-18%	16µM*	5%	0%	u
O=C(Nc1ccc2oc(-c3cccnc3)nc2c1)c1ccc(Br)o1	-25%	28µM*	7%	-1%	-5%
O=C(ONc1ccc(N=NC(=O)c2ccccc2O)cc1)c1ccccc1	-12%	-13%	-10%	-21%	-13%
CN(C)S(=O)(=O)c1ccccc1C#N	1%	0%	-8%	0%	0%
CCOC(=O)N1CCN(C(=O)C2CC(=O)N(c3ccccc3)C2)CC1 (configuration not stated)	x	1%	1%	-1%	-2%
N/C(=N\OC(=O)c1ccco1)c1ccccc1	4%	-15%	-13%	22µM*	-18%
C/C=C\C=C/C(=O)Nc1cccc(C2=NOC3(C2)C[C@@H](C(N)=O)N(C(=O)c2ccc(Cl)cc2)C3)c1 (some centres not stated)	-31%	3.2µM*	-7%	4%	-18%
CC(N)=Nc1ccc([N+](=O)[O-])cc1	0%	-2%	-13%	-3%	8%
COc1ccc(NC(=O)Cn2c(CCC(=O)O)ccc2-c2ccccc2)cc1Cl	x	-23%	x	x	13%
Cc1ccc(N2C(=O)[C@@H]3C(c4cccnc4)=NO[C@@H]3C2=O)cc1	7%	7.9µM*	u	1%	-3%
O=C(CS(=O)c1ccccc1[N+](=O)[O-])Oc1ccc(Br)cc1 (configuration not stated)	-13%	25µM*	u	-4%	-5%
CC(=O)OC(C(=O)NCc1ccco1)c1cccnc1 (configuration not stated)	-2%	u	0%	2%	-5%
CC(C)Nc1nc(NC(C)C)nc(Oc2ccc(/C=N/O)cc2)n1	3%	-1%	-3%	-6%	0%
O=C1CCCC2=C1C(Cc1ccccc1)C1=C(CCCC1=O)O2	-11%	10µM*	0%	-8%	-2%
C=CCn1c(SCC(=O)Nc2cc(C)on2)nnc1-c1ccccc1F	x	x	-14%	x	-2%
CCCCOc1ccc(C2=NC(c3cccs3)=Nc3ccc(OC)cc3N2)cc1	x	6%	x	x	0%
SMILES	Giardia FBPA inh	Sm TGR block	RE007 growth inh	LmPK inhibitor	Tb PYK inh
O=C(NCCC1=CCCCC1)C(=O)NCc1ccccc1	2%	14%	1%	2%	3%
Cc1cc(C)cc(NC(=O)CSc2nc(-c3cccc(Cl)c3)nc3c2Cc2c(CO)cnc(C)c2O3)c1	x	35µM*	x	x	-7%
COc1ccc(N2C(=O)/C(=C/c3ccc(C)o3)C(=O)NC2=S)c(OC)c1	-27%	1.3µM*	4%	25%	u
COCCN1CCn2c(nc3cc(NC(=O)c4ccc(OC)cc4)ccc32)C1	-14%	16µM*	0%	9%	4%
O=C(N/N=C/c1ccc(N2CCOCC2)o1)c1cccc(C(F)(F)F)c1	u	11µM*	5%	-1%	u
[O-][n+]1onc2c1CCC(=N/O)/C2=N\Nc1ccccc1	u	18µM*	x	u	x
CS(=O)(=O)c1ccc(C(=O)OCC(=O)Nc2cccnc2Cl)cc1[N+](=O)[O-]	x	x	-3%	x	4%
CCOc1ccc(NC(=O)c2c(NCc3cccs3)sc3c2CCC(C)C3)cc1 (configuration not stated)	x	-10%	x	x	-10%
Cc1ccc(S(=O)(=O)N2CCC(=O)N(C(COCc3ccc(Cl)cc3)Cc3ccccc3)CC2)cc1 (configuration not stated)	1%	-4%	4%	1%	-9%
O=C(CSc1nc2cc([N+](=O)[O-])ccc2n1-c1ccccc1)NCc1ccc2c(c1)OCO2	7.9µM*	-20%	-8%	7%	4%
O=C(CCl)N(c1ccccc1)C1CCS(=O)(=O)C1 (configuration not stated)	-1%	22µM*	x	4%	2%
COc1ccc(N(C(=O)Cc2cccs2)C(C(=O)NC2CCCC2)c2ccncc2)cc1OC (configuration not stated)	-5%	-3%	5%	3%	0%
CN(CC(=O)O)S(=O)(=O)/C=C/c1ccccc1	0%	-2%	2%	-3%	5%
Cc1ccc(-c2nn(-c3ccccc3)cc2/C=C(\C#N)c2cccc(C#N)c2)o1	-1%	50µM*	-7%	-18%	0%
Cc1occc1-c1nnc(SCC(=O)c2c[nH]c3ccccc23)n1C	-4%	18µM*	20%	2%	-16%
CCSc1nc2sc3c(c2c(=O)[nH]1)CCCC3	-3%	1%	14%	5%	2%
O=C(Nc1ccccc1C(=O)NCCCN1CCOCC1)c1ccc(F)cc1	x	89µM*	-4%	1%	-3%
CCOCCCn1c(SCC(=O)Nc2ccccc2OC)nc2ccccc2c1=O	-1%	-6%	-8%	0%	-3%
NCCCCNS(=O)(=O)c1cccc2c(Cl)cccc12	-3%	x	x	x	x
CCOc1ccc(NC(=O)c2nn(C)cc2Br)cc1	-1%	0%	-3%	32µM*	-15%
O=C1OCCN1CCNCc1cn(-c2ccc(F)cc2)nc1-c1ccccc1Cl	5%	u	-8%	3%	2%
CCOCCCN(Cc1ccco1)S(=O)(=O)c1cc2c(cc1Cl)NC(=O)CO2	x	18µM*	x	x	1%[15.4 µM]

Assay outcomes as filed in PubChem.
